This is an account of results in PubChem BioAssay (NCI).

This is part of a sample that, as a whole, favours compounds with a hit. Of some 83,000 tested, about 20% had one in any assay.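 Cell lines were cultured in 96-well plates, exposed to a single compound concentration, and assessed for percent growth 48 hours later.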 Unmarked numbers belong to inactive results. Active and inactive are the calls of the source.

The test relates to COLO 205 colon. The test can be described thus: NCI-60 one-dose screen, 48 h (100 = growth as untreated, 0 = no growth, -100 = all killed). As to conditions: 10 µM unless noted. The protocol: Cells are grown in 96 well plates and exposed to the test compound for 48 hours. Compounds are tested at a single concentration, which is 10^-5 M for most compounds. The reported endpoint is percent growth (GI% or GIPRCNT), where numbers from 0 - 100% represent growth inhibition, and numbers from -100% - 0 represent cell death. For example, a value of 40 represents 60% growth inhibition. A value of 0 means no net growth occurred over the course of the experiment. A value of -40 indicates 40% of cells at the beginning of the experiment died by the end of the experiment. A value of -100 means all cells are dead at the end of the experiment.
NCI-60 Human Tumor Cell Lines Screen was performed using the standard one-dose NCI protocol, which is described in more detail at https://dtp.cancer.gov/discovery_development/nci-60/default.htm.
Compounds with GIPRCNT values below 10 were considered active. Activity score was based on GIPRCNT using the following formula: […]
Score is 0 for GIPRCNT values of 100 or above, 50 for GIPRCNT values of 0, and 100 for GIPRCNT values of -100.
Consider `Brc1cccc(-n2ncc3c(Nc4ccc(-c5nnc(-c6ccccc6)o5)cc4)ncnc32)c1`, for which the growth is 107%.

Consider `CNC(=O)c1cc(Oc2ccc(NC(=O)c3[nH]c(SC)nc3-c3ccc(F)cc3)cc2)ccn1`, for which the growth is 7.33% (active).

As to `CS(=O)(=O)Nc1cc(-c2cc3ncc(C#N)c(Nc4ccc(Oc5ccccc5)c(Cl)c4)c3s2)cnc1Cl`, the growth is 66.9%.

Turning to `COc1cc(C2=NOC(c3cc(OC)c(OC)c(OC)c3)C2)ccc1OCCCCOc1cc2c(cc1OC)C(=O)N1CCC[C@H]1C=N2` (stereo not given in full), the growth is -78% (active).

As to `Cc1ccc(Nc2nc(NCCO)c3ccccc3n2)cc1C`, the growth was -65.7% (active).

As to `CCC1CCc2nc3sc(C(=O)Nc4cccc(F)c4)c(N)c3cc2C1` (stereo not given), the growth is 67.8%.

As to `CCOC(=O)c1ccccc1SC(C[N+](=O)[O-])c1ccccc1` (stereo not given), the growth was 102%.

Consider `NC(=O)c1noc(C(=O)c2ccccc2)c1N`, for which the growth was 111%.

For the molecule `COc1ccc(C(=O)c2cc(C)c(OC)c(C)c2)cc1OC(=O)CCl`, the growth is 9.62% (active).

`C=CCn1c(SCC(=O)Nc2ccc(/C(C)=N\O)cc2)nnc1-c1cc(-c2ccccc2)nc2ccccc12`: the growth is 64.2%.

Take `COc1ccc(-c2n[nH]nc2-c2cc(OC)c3c(c2)OCO3)cc1`: the growth was -93.1% (active).

In the case of `CCOP(=O)(O)OP(=O)(O)OCC`, the growth is 103%.

In the case of `CC[C@H](Nc1nc(C)nc(N)c1C#N)c1nc2cccc(NCc3ccc(C(=O)NO)cc3)c2c(=O)n1-c1ccccc1`, the growth is 0.926% (active).

On to `CN(C)c1ccc(N2Cc3ccccc3OC3=C2C(=O)c2c(O)ccc(O)c2C3=O)cn1`, for which the growth was -81.9% (active).

For `COc1cc2cc(C(=O)Nc3ccccc3)c(N)nc2cc1OC`, the growth is -93.3% (active).

For the molecule `COC(=O)C(C)NC1=C(Cl)C(=O)C(NC(C)C(=O)OC)=C(Cl)C1=O` (stereo not given), the growth was 99.5%.

Turning to `CC(C)NC(=O)OCC#CCOC(=O)NC(C)C`, the growth was 106%.

For the molecule `Nc1cc2nc3ccccc3oc-2cc1=O`, the growth was -74.9% (active).

Take `Cc1ccc(-c2cnc3sc4ccc(Cl)cc4n23)cc1`: the growth was 96.8%.

`Cc1nc2ccc(Nc3nc(Cl)nc(N4CCOCC4)n3)cc2n1Cc1ccccc1`: the growth is 100%.

For `N#Cc1ccc(NC(=O)Nc2nc3ccc(OC(F)(F)F)cc3s2)cc1`, the growth is -90.1% (active).

Regarding `COc1cc(/C=C/C(=O)c2c(C)nc3ccccc3c2C)ccc1OCCCOc1cc2c(cc1OC)C(=O)N1CCC[C@H]1C=N2`, the growth is -85.9% (active).

`CCOC(=O)c1sc2nc(-c3cc4ccccc4o3)cc(-c3ccc(Cl)cc3)c2c1N`: the growth was 115%.

For `COc1ccc(-c2cnc3ccnn3c2-c2cc(OC)c(OC)c(OC)c2)cc1`, the growth is -31.2% (active).

Take `O=[N+]([O-])c1cc(F)c2cccnc2c1O`: the growth was 104%.

In the case of `Cc1cc(C)c2c(n1)sc1c(Nc3ccc(OCc4ccccc4)cc3)ncnc12`, the growth is 111%.

Consider `CCCCCCCCCC1=NC(C)(C)CN1C(C)(C)CO`, for which the growth is 184%.

With `COc1ccc(-c2nc(-c3ccccc3OCc3ccccc3OC)nc(C)c2C(C)=O)cc1`, the growth was 86.7%.

In the case of `Cc1ccc(NC(=O)c2nc(S(C)(=O)=O)oc2-c2ccc(F)cc2)cc1Nc1ccc2ncn(C)c(=O)c2c1`, the growth is -8.69% (active).

For `COC1CC(N)C2OC(c3ccccc3)OCC2O1` (stereo not given), the growth is 113%.

`CC1=C(C(=O)Nc2ccc(F)cc2)C(c2ccc(C)cc2)C2=C(CC(C)(C)CC2=O)N1` (stereo not given): the growth is 105%.

As for `Fc1ccc2nc(-c3ccc(-c4noc(-c5ccc(Cl)cc5)n4)cc3)[nH]c2c1`, the growth was 116%.

For the molecule `Nc1n[nH]c2ccc([C@@H]3Nc4c(F)cc5[nH]ncc5c4[C@H]4C5CCC(C5)[C@@H]34)cc12` (stereo not given in full), the growth is -0.831% (active).

On to `O=C(c1ccccc1)N(CCCCl)C(=O)N(CCCCl)C(=O)c1ccccc1`, for which the growth was 102%.

In the case of `C/C=C(\C)C(C(=O)NC1CCCCC1)N(C(=O)C1CCc2cc(F)ccc2O1)c1ccc([N+](=O)[O-])cc1` (stereo not given), the growth is 98.7%.

For `COc1ccc(/C=C/C(=O)c2ccc(NC(=O)CSc3nnc(-c4ccc(OC)cc4)n3-c3ccccc3)cc2)cc1`, the growth was 107%.

Take `COc1ccc(-c2cn(-c3cccc(C(=O)/C=C/c4ccc(O)c(OC)c4)c3)c(=O)[nH]2)cc1`: the growth is 105%.

On to `CC1=C(C(=O)Nc2ccc(F)cc2)C(c2ccccc2)C2=C(CC(C)(C)CC2=O)N1` (stereo not given), for which the growth is 99.2%.

For `Cc1ccc(NC(=O)c2[nH]c(SCCN(C)C)nc2-c2ccc(F)cc2)cc1C#Cc1cnc2cccnn12`, the growth was 81.1%.

For the molecule `C=C(C)[C@@H]1CC[C@]2(C)[C@H](CC=C3[C@@H]4C[C@](C)(C(=O)N5CCN(C)CC5)CC[C@]4(C)CC[C@]32C)[C@@]1(C)CCC#N`, the growth was 45.2%.
